Measurements taken from PubChem BioAssay AID588850 (Sanford-Burnham Center for Chemical Genomics, 2011).
In all, about 360,000 compounds went through this assay and about 3,100 (0.86%) were called active. The sample holds actives, similar compounds and a random draw of the others, so the mix is not that of the screen. A number with no mark means an inactive call.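 Rule for the calls: active = at least 50% inhibition at 5 µM, scaled per plate between neutral and stimulator controls; inactive = the rest.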

Test: inhibitors of PAF-induced NF-kB signaling, primary screen, cell-based, GFP fluorescence, uHTS (AID 588850);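 note: PAF is a Pseudomonas aeruginosa culture filtrate used as stimulus; plate controls were PAF-stimulated DMSO wells for no effect and unstimulated DMSO wells for full effect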
Conditions: KKLEB NF-kB-GFP reporter, GFP fluorescence overnight, at 5 µM, active compounds read high

| SMILES | inhibition |
| --- | --- |
| C=CCN1C=C(C(=O)c2ccccc2)C(=O)CC1 | 3.5% |
| CCCCc1nc2ccc(F)cc2cc1C | -14.3% |
| Cc1ccc(-n2cc(CN(C)Cc3nccn3C)c(-c3cccc(C)c3)n2)cc1 | 28.4% |
| Cc1ccc(C(=O)N2CCN(S(=O)(=O)N3CCOCC3)CC2)cc1 | 15.9% |
| O=Nc1c(O)cc(O)c2ccccc12 | -12.5% |
| Cc1cccc(CS(=O)(=O)c2ncc(Cl)c(C(=O)Nc3ccc(F)cc3)n2)c1 | 81.7% (active) |
| Oc1ccc(Br)cc1/C=N/Nc1ccccn1 | 107% (active) |
| O=C1/C(=C\c2ccc([N+](=O)[O-])cc2)CS(=O)(=O)C/C1=C/c1ccc([N+](=O)[O-])cc1 | 98.2% (active) |
| CC1(C(=O)O)CCCN(C(=O)/C=C/c2ccccc2)C1 (centres undefined) | -1.6% |
| CSc1ccc(CN2CCC2(C)C(=O)Nc2ccc(C)c(O)c2)cc1 (centres undefined) | 0% |
| FC(F)Oc1ccc(NC(=S)NCc2ccco2)cc1Cl | -1.9% |
| CC(C)CC1C(=O)N(Cc2cn(CC3CCCCC3)nn2)CCS(=O)(=O)N1Cc1ccc(-c2ccc(Cl)cc2)cc1 (centres undefined) | 55.8% (active) |
| CN1CCN(c2ccc(NC(=O)c3cc(Cl)c4c(c3)OCCO4)cc2)CC1 | -18.8% |
| CC1(C(=O)Nc2cccc3c2CCCC3)CCN1C(=O)CCc1ccc(Cl)cc1Cl (centres undefined) | -16% |
| COc1cc(C(O)c2nc(-c3cccc(C(=O)O)c3)cs2)ccc1F (centres undefined) | 12.4% |
| O=C(NC1CCN(C(=S)NCc2ccco2)CC1)c1ccc(F)cc1 | -0.1% |
| O=C(c1cc(COc2c(F)cccc2F)on1)N1CCSCC1 | 19% |
| Cc1onc(NC(=O)c2ccc([N+](=O)[O-])o2)c1Br | 27.3% |
| CCOCCCNC(=O)c1ccc(CS(=O)(=O)c2cccc(C(F)(F)F)c2)o1 | -2.1% |
| CN1c2ccc(C=O)c3c(C=O)ccc(c23)N(C)C1(C)C | 88% (active) |
| Cc1[nH]c2ccccc2c1SCC(=O)Nc1nccs1 | 1% |

| SMILES | inhibition |
| --- | --- |
| Cc1ccc(Cc2cnc(N)s2)o1 | 4.4% |
| COC(=O)c1ccc(C(=O)Nc2cc(Cl)ccc2Cl)cc1NC(=O)c1ccccc1C | 54% (active) |
| Cc1ccc(N(Cc2cc(=O)[nH]c3ccccc23)C(=O)CCl)cc1 | 63.4% (active) |
| O=Cc1c(NCCc2cccc(F)c2)c2ccccc2[nH]c1=O | 5% |
| COC(=O)c1ccc(NC(=O)CSc2nncn2-c2cccnc2)cc1 | -0.4% |
| CC(C(=O)Nc1ccccc1-c1ccccc1)N1CCOCC1 (centres undefined) | 14.5% |
| Cc1cn(C2CC(O)C(CO)O2)c(=O)n(CCCc2ccccc2)c1=O (centres undefined) | 1.7% |
| O=C(Nc1cccc([N+](=O)[O-])c1)N1CCc2ccccc2C1 | 21.9% |
| CCOC(=O)c1ccc(S(=O)(=O)N(CCO)Cc2cc3cc(OC)c(OC)cc3[nH]c2=O)cc1 | -25.3% |
| COc1ccc(S(=O)(=O)N2CCN(CC(=O)N3CCNC3=O)CC2)cc1OC | 0.2% |
| ONC(=Nc1ccc(Cl)cc1)c1ccccc1Cl | 9.7% |
| O=C(NCCCN1CCN(c2ccccc2F)CC1)C1CCC(=O)N1C1CCCCC1 (centres undefined) | -1.2% |
| CN(C)C(=O)Cn1c(=O)n(S(=O)(=O)c2ccccc2)c2ccccc21 | 5.9% |
| CN1CCc2c(sc3c2c(NCc2ccco2)nc2nnnn23)C1 | -14.3% |
| Cc1cc(OCCCC(=O)Nc2cc(S(=O)(=O)N3CCOCC3)ccc2N2CCOCC2)ccc1Cl | 7.1% |
| COc1ccccc1C(=O)Nc1cccc(C(=O)N2CCOCC2)c1 | -3.8% |
| CCN1CCN(C(=O)N(Cc2ccc(Cl)cc2)S(=O)(=O)c2ccc(C)cc2)CC1 | 3.2% |
| CC(=O)Nc1c2c(nn1-c1cccc(C)c1)CSC2 | 3.9% |
| Cc1ccc(C(=O)OCC(=O)NCc2cc(C)c(O)c(C)c2)cc1S(=O)(=O)N1CCCCC1 | -0.3% |
| O=C(OCc1ccccc1)N1CCC2CC1c1cc(N3CCN(S(=O)(=O)c4cc(Cl)cc(Cl)c4)CC3)ccc12 (centres undefined) | 10.1% |
| CCCN(CCC)C(=S)Nc1cc(C(=O)OC)ccc1C(=O)OC | 10.8% |

| SMILES | inhibition |
| --- | --- |
| Cc1cc(-c2ccccc2)n2nc(C)c(-c3ccccc3)c2n1 | 5.2% |
| Cc1ccc(NC(=O)CN(C)C(=O)COC(=O)c2nccnc2N)cc1 | -12.4% |
| Cc1nnc(SCCCCSc2nnc(C)c(=O)[nH]2)[nH]c1=O | 6.2% |
| C=CCSc1nsc(NC(=O)Nc2cccc(C(C)=O)c2)n1 | 86.3% (active) |
| CCOC(=O)c1cc(C(=O)Nc2ccc(S(=O)(=O)Nc3ccc(OC)cc3)cc2)nn1C | -4.7% |
| COCCCN(C(=O)Cn1ncc2c(=O)oc3ccc(C)cc3c21)C(C)c1ccncc1 (centres undefined) | 1.3% |
| CN1CCN(c2cc(=O)n(-c3ccc(Cl)cc3)c(=O)[nH]2)CC1 | 16.6% |
| CC(=O)c1c(OCC(=O)N(C)C2CCCCC2)ccc2c(C)cc(=O)oc12 | -24.1% |
| O=c1[nH]c(=S)[nH]c(O)c1/C=C1\C=Nc2ccccc21 | 69.3% (active) |
| CCOc1ccc2[nH]c(=O)c(CN(CCCO)S(=O)(=O)c3ccc(F)cc3)cc2c1 | 2.3% |
| COc1cc(/C=C/C(=O)O)cc(S(=O)(=O)Nc2ccccc2C(=O)NCCc2ccccc2)c1OC | -10.9% |
| Cc1ccc(S(=O)(=O)/N=C2\C=C(NS(=O)(=O)c3ccc(C)cc3)C(=O)c3ccccc32)cc1 | 68.9% (active) |
| COc1ccc2[nH]c(=O)c(CN(Cc3cccnc3)S(=O)(=O)c3ccccc3F)cc2c1 | 82.1% (active) |
| COc1ccc(CCNc2ncnc3nc[nH]c23)cc1OC | 14.3% |
| Nc1nonc1-n1nnc(C(=O)N/N=C/c2ccc(Cl)cc2)c1-c1ccc2c(c1)OCO2 | 52.5% (active) |
| COc1cccc(NCCC(=O)c2cccc([N+](=O)[O-])c2)c1 | -10.5% |
| CC(=O)OCC(COC(C)=O)OC(C)=O | -7.3% |
| O=C(OC12CC3CC(CC(C3)C1)C2)c1ccc(NCc2cc(O)ccc2O)cc1 | 60.3% (active) |
| COc1cc(C(=O)NCCOC(=O)c2cccc(N(C)C)c2)cc(OC)c1OC | 3.4% |
| CC(C)CCNC(=O)c1[nH]c(C(F)(F)F)nc1-c1ccccc1 | -2.1% |
| CN(C)S(=O)(=O)N1CCN(c2ccc([N+](=O)[O-])cc2)CC1 | 8.2% |

| SMILES | inhibition |
| --- | --- |
| COc1ccccc1CC(NC(C)=O)C(=O)NC1CCN(C(=O)Nc2ccccc2Cl)CC1 (centres undefined) | 2.1% |
| COc1cccc(C(O)c2nc(-c3ccc(C)c(C)c3)cs2)c1 (centres undefined) | 17.1% |
| Cc1nc(N2CCN(c3ccccn3)CC2)c2c(C)c(C(=O)Nc3ccc(F)c(Cl)c3)sc2n1 | 36.8% |
| COC(=O)C1=C(C)NC2=C(C(=O)c3ccccc32)C1c1ccc(-c2ccc(C(=O)O)cc2)o1 (centres undefined) | 76.6% (active) |
| CC(=O)Nc1ccc(NC(=O)CSCc2cnn(-c3ccccc3)c2-n2cccc2)cc1 | 11.8% |
| CCNC(=O)C1CCCN(C(=O)c2cc(F)ccc2C)CC1 (centres undefined) | -17.2% |
| O=c1[nH]c(/C=C/c2cccc(Br)c2)nc2ccccc12 | 20.4% |
| CC(=O)Nc1ccc(SCC(=O)NC(=O)c2ccc(Cl)cc2)cc1 | -19.2% |
| COc1ccc(-c2cc(C3CCN(c4ncccc4[N+](=O)[O-])CC3)[nH]n2)cc1 | 18.1% |
| COc1ccc(CCNC(=O)Nc2ccc3c(c2)c(=O)n(C)n3C)cc1OC | 14.5% |
| CC(C)NS(=O)(=O)c1ccc(CCC(=O)N2CCOCC2)cc1 | 5% |
| O=C(Nc1cccc2ccccc12)NC1CC1 | -3.5% |
| CCOC(=O)/C(=C\c1ccc([N+](=O)[O-])cc1)C(=O)c1cc(C(C)=O)c(Nc2ccccc2)s1 | 18.8% |
| COc1cc(C=C(OC(C)=O)c2ccc3c(c2)OCO3)cc(OC)c1OC | -22.3% |
| O=c1nc(N2CCOCC2)nc2n1CCO2 | -13% |
| Cc1ccc(-c2csc(NC3OC(=O)c4ccccc43)n2)cc1 (centres undefined) | 81.3% (active) |
| Cc1ccc(C(=O)CCC(=O)N(C)CC(=O)Nc2c(Cl)cccc2Cl)cc1 | -7.8% |
| O=C(CSc1ccccc1)Nc1ccc(C(=O)Nc2cccc(O)c2)cc1 | -12.7% |
| CCOC(=O)C1=CC[C@@H](c2ccncc2)N(S(=O)(=O)c2ccc(C)cc2)C1 | 2.5% |
| O=C(CNC(=O)c1ccccc1)NCC(=O)OCc1ccc(Cl)cc1 | -4.1% |
| O=C(Nn1cc(C(=O)N2CCN(c3ccccc3F)CC2)c2ccccc2c1=O)c1cnccn1 | -8.3% |
